According to PubChem BioAssay (NCATS):
Inconclusive results are not listed. Activity calls are given as the source filed them. Calls come from the whole dose curve; as a rule, active = well fitted curve in the direction sought with a large enough effect; inconclusive = small, poorly fitted or top-dose-only effect, or another doubt; inactive = no such curve, though single readings can be large; an effect the other way counts as inactive or inconclusive.

Assays:
[1] = qHTS of pediatric cancer cell lines to identify multiple opportunities for drug repurposing: Primary screen for NB-EBc1 cells (AID 1347095)
Procedure, shortened: (§1)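 Readout: CellTiter-Glo luminescence, 48 h treatment. Controls DMSO (neutral) and bortezomib 2.3 µM final (positive). Potency and efficacy taken from primary-screen concentration-response curves.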

[2] = qHTS of pediatric cancer cell lines to identify multiple opportunities for drug repurposing: Primary screen for U-2 OS cells (AID 1347096); note: nearly all actives have a fitted effect of over 50% in size
Procedure, shortened: (§2)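 Cells (500-1,000/well) in growth media were settled 5 h at 37 degrees C, then given compounds for 48 h. Viability was read as CellTiter-Glo luminescence. Primary runs used MIPE at 11 points (0.78 nM-46 µM) and NPC at 8 points (0.59 nM-46 µM); follow-ups used 11 points.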

[3] = qHTS of pediatric cancer cell lines to identify multiple opportunities for drug repurposing: Primary screen for Saos-2 cells (AID 1347097); note: nearly all actives have a fitted effect of over 40% in size
Procedure, shortened: as §1

[4] = qHTS of pediatric cancer cell lines to identify multiple opportunities for drug repurposing: Primary screen for SK-N-SH cells (AID 1347098); note: nearly all actives have a fitted effect of over 65% in size
Procedure, shortened: (§3)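 Cells (500-1,000/well) rested 5 h, then received compounds for 48 h; metabolically active cells were measured by CellTiter-Glo luminescence. Final concentrations spanned up to 46 µM (MIPE, 11-point) or 0.59 nM-46 µM (NPC, 8-point) in primary screens, 11-point in follow-ups.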

[5] = qHTS of pediatric cancer cell lines to identify multiple opportunities for drug repurposing: Primary screen for LAN-5 cells (AID 1347100)
Procedure, shortened: as §2

[6] = qHTS of pediatric cancer cell lines to identify multiple opportunities for drug repurposing: Primary screen for BT-12 cells (AID 1347101); note: nearly all actives have a fitted effect of over 25% in size
Procedure, shortened: as §3

[7] = qHTS of pediatric cancer cell lines to identify multiple opportunities for drug repurposing: Primary screen for OHS-50 cells (AID 1347103); note: nearly all actives have a fitted effect of over 40% in size
Procedure, shortened: as §3

[8] = qHTS of pediatric cancer cell lines to identify multiple opportunities for drug repurposing: Primary screen for RD cells (AID 1347104); note: nearly all actives have a fitted effect of over 55% in size
Procedure, shortened: as §1

[9] = qHTS of pediatric cancer cell lines to identify multiple opportunities for drug repurposing: Primary screen for MG 63 (6-TG R) cells (AID 1347105); note: nearly all actives have a fitted effect of over 50% in size
Procedure, shortened: as §1

[10] = qHTS of pediatric cancer cell lines to identify multiple opportunities for drug repurposing: Primary screen for control Hh wild type fibroblast cells (AID 1347106); note: nearly all actives have a fitted effect of over 55% in size
Procedure, shortened: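 Viability after 48 h compound treatment at 37C, 500-1,000 cells/well, read as ATP luminescence with CellTiter-Glo. Primary screens used 11-point (MIPE, 0.78 nM-46 µM) or 8-point (NPC, 0.59 nM-46 µM) final concentrations; follow-up screens used 11-point dilutions.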

[11] = qHTS of pediatric cancer cell lines to identify multiple opportunities for drug repurposing: Primary screen for Rh30 cells (AID 1347107); note: nearly all actives have a fitted effect of over 75% in size
Procedure, shortened: as §2

[12] = qHTS of pediatric cancer cell lines to identify multiple opportunities for drug repurposing: Primary screen for Rh41 cells (AID 1347108); note: nearly all actives have a fitted effect of over 70% in size
Procedure, shortened: as §1

[13] = qHTS of pediatric cancer cell lines to identify multiple opportunities for drug repurposing: Primary screen for NB1643 cells (AID 1347099); note: nearly all actives have a fitted effect of over 50% in size
Procedure, shortened: as §1

[14] = qHTS of pediatric cancer cell lines to identify multiple opportunities for drug repurposing: Confirmatory screen for NB1643 cells (AID 1347109); note: nearly all actives have a fitted effect of over 45% in size
Procedure, shortened: as §2

[15] = qHTS of pediatric cancer cell lines to identify multiple opportunities for drug repurposing: Confirmatory screen for A673 cells (AID 1347110);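 note: cells exposed to compound for 48 h before the viability read; nearly all actives have a fitted effect of over 65% in size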
Procedure, shortened: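 Cells plated at 500-1,000/well were treated five hours later with multi-point dilutions up to 46 µM final. After two days, CellTiter-Glo was added and luminescence read.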

[16] = qHTS of pediatric cancer cell lines to identify multiple opportunities for drug repurposing: Confirmatory screen for SK-N-MC cells (AID 1347111);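 note: cells exposed to compound for 48 h before the readout; nearly all actives have a fitted effect of over 70% in size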
Procedure, shortened: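 Metabolically active cells were quantified by ATP-dependent luminescence (CellTiter-Glo, 15 min at room temperature) following 48 h treatment. Cells had been plated at 500-1,000 per well and settled for 5 h beforehand.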

[17] = qHTS of pediatric cancer cell lines to identify multiple opportunities for drug repurposing: Confirmatory screen for BT-12 cells (AID 1347112); note: nearly all actives have a fitted effect of over 55% in size
Procedure, shortened: as §2

[18] = qHTS of pediatric cancer cell lines to identify multiple opportunities for drug repurposing: Confirmatory screen for LAN-5 cells (AID 1347113); note: nearly all actives have a fitted effect of over 65% in size
Procedure, shortened: as §2

[19] = qHTS of pediatric cancer cell lines to identify multiple opportunities for drug repurposing: Primary screen for Rh18 cells (AID 1347102); note: nearly all actives have a fitted effect of over 65% in size
Procedure, shortened: as §2

Measured: Potency
Potency is the fitted concentration of half-maximal effect.

C[C@H](CCC(=O)O)[C@H]1CCC2C3C[C@H](O)[C@@H]4C[C@H](O)CC[C@]4(C)C3CC[C@@]21C (stereo not given in full)
inactive: [1] | [2] | [3] | [4] | [5] | [6] | [7] | [8] | [9] | [10] | [11] | [12]

O=C(C=CC#Cc1cccc(NS(=O)(=O)c2ccccc2)c1)NO
inactive: [10]
active: [1] 0.833 µM | [2] 2.96 µM | [3] 2.35 µM | [4] 3.41 µM | [13] 1.18 µM | [5] 1.18 µM | [6] 7.69 µM | [7] 5.44 µM | [8] 5.26 µM | [9] 5.9 µM | [11] 11.8 µM | [12] 2.96 µM | [14] 2.33 µM | [15] 1.65 µM | [16] 0.414 µM | [17] 18.5 µM | [18] 2.61 µM

NC(=O)Nc1sc(-c2ccc(F)cc2)cc1C(N)=O
active: [1] 0.469 µM | [2] 4.69 µM | [3] 2.35 µM | [4] 5.41 µM | [13] 4.69 µM | [5] 1.18 µM | [19] 5.26 µM | [7] 0.432 µM | [8] 1.66 µM | [9] 0.59 µM | [11] 6.62 µM | [12] 1.05 µM | [15] 6.57 µM | [16] 8.27 µM
inactive: [10] | [17]

Oc1ccc([C@@H]2Oc3ccc(O)cc3[C@@H]3CCC[C@@H]32)cc1
inactive: [2]
active: [1] 7.43 µM | [3] 6.62 µM | [4] 24.1 µM | [5] 10.5 µM | [6] 24.3 µM | [7] 24.3 µM | [8] 16.6 µM | [12] 18.7 µM

Cc1nc(NC(=O)N2CCC[C@@H]2C(N)=O)sc1-c1ccnc(C(C)(C)C(F)(F)F)c1
inactive: [2]
active: [1] 1.48 µM | [13] 9.35 µM | [19] 3.72 µM | [7] 0.485 µM | [8] 0.372 µM | [9] 1.18 µM | [12] 4.18 µM | [16] 5.22 µM | [18] 2.93 µM

CCN(CC)CCCCNc1ncc2c(n1)N(C)C(=O)N(c1c(Cl)c(OC)cc(OC)c1Cl)C2
inactive: [3] | [9]
active: [4] 6.81 µM | [6] 17.2 µM | [19] 11.8 µM | [7] 19.3 µM | [8] 18.7 µM | [12] 18.7 µM

CCCNC(=O)[C@H]1O[C@H]1C(=O)N[C@H](C(=O)N1CCC[C@@H]1C(=O)OC)C(C)CC (stereo not given in full)
active: [1] 16.6 µM | [3] 2.96 µM | [13] 9.35 µM | [5] 10.5 µM | [19] 14.8 µM | [7] 17.2 µM | [8] 10.5 µM | [11] 18.7 µM | [12] 7.43 µM

CN1CCCN(C(=O)c2cccc(-c3ccc(C=C4C(=O)Nc5ccc(Cl)cc54)o3)c2)CC1
inactive: [10]
active: [1] 3.32 µM | [3] 23.5 µM | [13] 5.9 µM | [5] 2.09 µM | [6] 24.3 µM | [19] 7.43 µM | [7] 13.7 µM | [8] 33.2 µM | [11] 18.7 µM | [12] 18.7 µM

CCCCCN=C(N)NN=Cc1c[nH]c2ccc(OC)cc12
inactive: [4] | [10] | [11]
active: [7] 9.68 µM | [8] 18.7 µM

O=C(O)c1ccc(Nc2ncc3c(n2)-c2ccc(Cl)cc2C(c2c(F)cccc2F)=NC3)cc1
active: [1] 0.0662 µM | [8] 29.6 µM | [9] 23.5 µM | [15] 10.4 µM | [16] 4.14 µM
inactive: [6] | [10] | [17] | [18]

C[C@H](NC(=O)[C@@H](O)c1cc(F)cc(F)c1)C(=O)N[C@@H]1C(=O)N(C)c2ccccc2-c2ccccc21
inactive: [2] | [5] | [6] | [19] | [7] | [10]

Cc1coc2c1C(=O)C(=O)c1c-2ccc2c(C)cccc12
inactive: [4] | [5] | [7] | [9] | [10] | [11] | [12]

COc1ccc(S(=O)(=O)Nc2cccnc2Nc2ccc(O)cc2)cc1
inactive: [11]
active: [1] 0.0166 µM | [3] 0.235 µM | [5] 0.0469 µM | [6] 0.432 µM | [7] 0.306 µM | [12] 0.187 µM | [14] 0.522 µM | [16] 2.61 µM | [17] 3.29 µM | [18] 1.65 µM

CC(Cc1ccc(O)c(O)c1)(NN)C(=O)O (stereo not given)
inactive: [3] | [4] | [6] | [19] | [7] | [9] | [10]

NS(=O)(=O)OC[C@@H]1C[C@@H](n2ccc3c(N[C@H]4CCc5ccccc54)ncnc32)C[C@H]1O
inactive: [4] | [7] | [14] | [16] | [17]
active: [1] 0.132 µM | [13] 6.62 µM | [5] 0.833 µM | [8] 0.833 µM | [10] 6.62 µM | [12] 1.87 µM | [15] 14.7 µM
